Source: PubChem BioAssay AID1159580 (chemical genetic matrix, 2015)
In all, about 5,500 compounds went through this assay and about 2,000 (36%) were called active. Inconclusive results (about 18%) are left out. No stated cut-off is given here; in the data, active means normalized growth mostly below about 0.91 (no sharp cut-off); inconclusive means no clear call, values can overlap the other calls; inactive means mostly above about 0.92. The list shows a part of the results.

Assay: chemical genetic growth profiling, strain panel (AID 1159580);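 further: tested at 20 µM; growth read once vehicle control cultures reached saturation at 30 °C; 1 = growth at the plate median or of vehicle wells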
Details: growth OD

Measured: normalized growth

CC[C@]12CCCN3CCc4c(n(c5ccccc45)C(=O)C1)[C@@H]32
inactive: S. cerevisiae deletion strains, locus YAL013W, strain DEP1, stronger effect = lower value 0.967 | S. cerevisiae deletion strains, locus YAL021C, strain ccr4, stronger effect = lower value 0.968 | S. cerevisiae deletion strains, locus YAL026C, strain drs2, stronger effect = lower value 1.04 | S. cerevisiae deletion strains, locus YAL030W, strain snc1, stronger effect = lower value 1.01 | S. cerevisiae deletion strains, locus YBL061C, strain skt5, stronger effect = lower value 1.01 | S. cerevisiae deletion strains, locus YBR009C, strain hhf1, stronger effect = lower value 1.01 | S. cerevisiae deletion strains, locus YBR021W, strain FUR4, stronger effect = lower value 1.07 | S. cerevisiae deletion strains, locus YBR023C, strain chs3, stronger effect = lower value 1 | S. cerevisiae deletion strains, locus YBR171W, strain sec66, stronger effect = lower value 0.999 | S. cerevisiae deletion strains, locus YBR229C, strain ROT2, stronger effect = lower value 1.02 | S. cerevisiae deletion strains, locus YBR231C, strain swc5, stronger effect = lower value 1.01 | S. cerevisiae deletion strains, locus YBR279W, strain paf1, stronger effect = lower value 1 | S. cerevisiae deletion strains, locus YCL011C, strain gbp2, stronger effect = lower value 1.01 | S. cerevisiae deletion strains, locus YCL016C, strain dcc1, stronger effect = lower value 0.983 | S. cerevisiae deletion strains, locus YCL029C, strain bik1, stronger effect = lower value 0.989 | S. cerevisiae deletion strains, locus YCL069W, strain vba3, stronger effect = lower value 1 | S. cerevisiae deletion strains, locus YCR088W, strain abp1, stronger effect = lower value 1.01 | S. cerevisiae deletion strains, locus YDL005C, strain med2, stronger effect = lower value 1 | S. cerevisiae deletion strains, locus YDL035C, strain GPR1, stronger effect = lower value 0.941 | S. cerevisiae deletion strains, locus YDL040C, strain nat1, stronger effect = lower value 1 | S. cerevisiae deletion strains, locus YDL074C, strain BRE1, stronger effect = lower value 0.9 | S. cerevisiae deletion strains, locus YDL101C, strain DUN1, stronger effect = lower value 0.977 | S. cerevisiae deletion strains, locus YDL134C, strain PPH21, stronger effect = lower value 0.951 | S. cerevisiae deletion strains, locus YDL185W, strain tfp1, stronger effect = lower value 0.953 | S. cerevisiae deletion strains, locus YDL192W, strain arf1, stronger effect = lower value 0.977 | S. cerevisiae deletion strains, locus YDR001C, strain nth1, stronger effect = lower value 0.998 | S. cerevisiae deletion strains, locus YDR069C, strain doa4, stronger effect = lower value 1.04 | S. cerevisiae deletion strains, locus YDR101C, strain arx1, stronger effect = lower value 0.98 | S. cerevisiae deletion strains, locus YDR137W, strain rgp1, stronger effect = lower value 1.15 | S. cerevisiae deletion strains, locus YDR150W, strain NUM1, stronger effect = lower value 0.988 | S. cerevisiae deletion strains, locus YDR159W, strain sac3, stronger effect = lower value 0.995 | S. cerevisiae deletion strains, locus YDR195W, strain ref2 1.01 | S. cerevisiae deletion strains, locus YDR297W, strain sur2, stronger effect = lower value 1.01 | S. cerevisiae deletion strains, locus YDR318W, strain mcm21, stronger effect = lower value 0.978 | S. cerevisiae deletion strains, locus YDR334W, strain swr1, stronger effect = lower value 1 | S. cerevisiae deletion strains, locus YDR335W, strain msn5, stronger effect = lower value 0.998 | S. cerevisiae deletion strains, locus YDR388W, stronger effect = lower value 0.993 | S. cerevisiae deletion strains, locus YDR392W, strain spt3, stronger effect = lower value 0.804 | S. cerevisiae deletion strains, locus YDR502C, strain sam2, stronger effect = lower value 0.984 | S. cerevisiae deletion strains, locus YEL003W, strain gim4, stronger effect = lower value 1 | S. cerevisiae deletion strains, locus YEL037C, strain rad23, stronger effect = lower value 0.993 | S. cerevisiae deletion strains, locus YEL061C, strain CIN8 (second series), stronger effect = lower value 1 | S. cerevisiae deletion strains, locus YEL061C, strain CIN8, stronger effect = lower value 0.992 | S. cerevisiae deletion strains, locus YER015W, strain faa2, stronger effect = lower value 0.997 | S. cerevisiae deletion strains, locus YER016W, strain bim1, stronger effect = lower value 0.999 | S. cerevisiae deletion strains, locus YER110C, stronger effect = lower value 0.975 | S. cerevisiae deletion strains, locus YER111C, strain swi4, stronger effect = lower value 0.998 | S. cerevisiae deletion strains, locus YER155C, strain BEM2 (second series), stronger effect = lower value 0.976 | S. cerevisiae deletion strains, locus YER155C, strain BEM2, stronger effect = lower value 1.01 | S. cerevisiae deletion strains, locus YER167W, strain BCK2, stronger effect = lower value 1 | S. cerevisiae deletion strains, locus YFR010W, strain ubp6, stronger effect = lower value 1.01 | S. cerevisiae deletion strains, locus YGL078C, strain dbp3, stronger effect = lower value 0.983 | S. cerevisiae deletion strains, locus YGL086W, strain mad1, stronger effect = lower value 0.992 | S. cerevisiae deletion strains, locus YGL167C, strain pmr1, stronger effect = lower value 0.98 | S. cerevisiae deletion strains, locus YGL173C, strain kem1, stronger effect = lower value 1.02 | S. cerevisiae deletion strains, locus YGL227W, strain vid30, stronger effect = lower value 1.01 | S. cerevisiae deletion strains, locus YGL240W, strain doc1, stronger effect = lower value 0.999 | S. cerevisiae deletion strains, locus YGL253W, strain hxk2, stronger effect = lower value 1.03 | S. cerevisiae deletion strains, locus YGR135W, strain pre9, stronger effect = lower value 0.97 | S. cerevisiae deletion strains, locus YGR252W, strain gcn5, stronger effect = lower value 1.03 | S. cerevisiae deletion strains, locus YHR013C, strain ard1, stronger effect = lower value 0.98 | S. cerevisiae deletion strains, locus YHR027C, strain rpn1, stronger effect = lower value 1 | S. cerevisiae deletion strains, locus YHR079C, strain IRE1 (second series), stronger effect = lower value 0.982 | S. cerevisiae deletion strains, locus YHR094C, strain hxt1, stronger effect = lower value 0.99 | S. cerevisiae deletion strains, locus YHR129C, strain ARP1, stronger effect = lower value 0.993 | S. cerevisiae deletion strains, locus YHR142W, strain chs7, stronger effect = lower value 1.01 | S. cerevisiae deletion strains, locus YHR200W, strain rpn10, stronger effect = lower value 0.981 | S. cerevisiae deletion strains, locus YIL066C, strain RNR3, stronger effect = lower value 0.987 | S. cerevisiae deletion strains, locus YIL073C, strain SPO22, stronger effect = lower value 0.692 | S. cerevisiae deletion strains, locus YIL125W, strain kgd1, stronger effect = lower value 0.989 | S. cerevisiae deletion strains, locus YIR030C, strain dcg1, stronger effect = lower value 0.978 | S. cerevisiae deletion strains, locus YJL092W, strain hpr5, stronger effect = lower value 0.997 | S. cerevisiae deletion strains, locus YJL095W, strain BCK1 (second series), stronger effect = lower value 0.996 | S. cerevisiae deletion strains, locus YJL095W, strain BCK1, stronger effect = lower value 0.956 | S. cerevisiae deletion strains, locus YJL115W, strain asf1, stronger effect = lower value 0.994 | S. cerevisiae deletion strains, locus YJL129C, strain trk1, stronger effect = lower value 1.01 | S. cerevisiae deletion strains, locus YJL134W, strain LCB3, stronger effect = lower value 0.993 | S. cerevisiae deletion strains, locus YJL154C, strain vps35, stronger effect = lower value 0.993 | S. cerevisiae deletion strains, locus YJL164C, strain tpk1, stronger effect = lower value 0.984 | S. cerevisiae deletion strains, locus YJL166W, strain qcr8, stronger effect = lower value 1.01 | S. cerevisiae deletion strains, locus YJL168C, strain set2, stronger effect = lower value 0.992 | S. cerevisiae deletion strains, locus YJL187C, strain SWE1 (second series), stronger effect = lower value 0.966 | S. cerevisiae deletion strains, locus YJL187C, strain SWE1, stronger effect = lower value 1.01 | S. cerevisiae deletion strains, locus YJR043C, strain POL32, stronger effect = lower value 0.998 | S. cerevisiae deletion strains, locus YKL009W, strain mrt4, stronger effect = lower value 0.95 | S. cerevisiae deletion strains, locus YKL068W, stronger effect = lower value 0.981 | S. cerevisiae deletion strains, locus YKL085W, strain MDH1 (second series), stronger effect = lower value 0.976 | S. cerevisiae deletion strains, locus YKL085W, strain MDH1, stronger effect = lower value 0.976 | S. cerevisiae deletion strains, locus YKL160W, strain elf1, stronger effect = lower value 0.974 | S. cerevisiae deletion strains, locus YKL190W, strain CNB1, stronger effect = lower value 0.941 | S. cerevisiae deletion strains, locus YKR001C, strain vps1, stronger effect = lower value 0.955 | S. cerevisiae deletion strains, locus YKR026C, strain gcn3, stronger effect = lower value 0.996 | S. cerevisiae deletion strains, locus YKR091W, strain srl3, stronger effect = lower value 0.996 | S. cerevisiae deletion strains, locus YLL001W, strain dnm1, stronger effect = lower value 0.956 | S. cerevisiae deletion strains, locus YLL026W, stronger effect = lower value 0.994 | S. cerevisiae deletion strains, locus YLL041C, strain sdh2, stronger effect = lower value 1.01 | S. cerevisiae deletion strains, locus YLR027C, strain aat2, stronger effect = lower value 1.01 | S. cerevisiae deletion strains, locus YLR039C, strain RIC1, stronger effect = lower value 0.741 | S. cerevisiae deletion strains, locus YLR058C, strain SHM2, stronger effect = lower value 0.991 | S. cerevisiae deletion strains, locus YLR102C, strain apc9, stronger effect = lower value 0.985 | S. cerevisiae deletion strains, locus YLR221C, strain rsa3, stronger effect = lower value 1.04 | S. cerevisiae deletion strains, locus YLR258W, strain gsy2, stronger effect = lower value 1 | S. cerevisiae deletion strains, locus YLR262C, strain YPT6 (second series), stronger effect = lower value 0.991 | S. cerevisiae deletion strains, locus YLR262C, strain YPT6, stronger effect = lower value 0.776 | S. cerevisiae deletion strains, locus YLR268W, strain sec22, stronger effect = lower value 0.971 | S. cerevisiae deletion strains, locus YLR320W, strain mms22, stronger effect = lower value 1 | S. cerevisiae deletion strains, locus YLR330W, strain CHS5, stronger effect = lower value 0.956 | S. cerevisiae deletion strains, locus YLR342W, strain FKS1, stronger effect = lower value 0.999 | S. cerevisiae deletion strains, locus YLR357W, strain rsc2, stronger effect = lower value 0.994 | S. cerevisiae deletion strains, locus YLR370C, strain arc18, stronger effect = lower value 0.996 | S. cerevisiae deletion strains, locus YLR371W, strain rom2, stronger effect = lower value 0.983 | S. cerevisiae deletion strains, locus YLR384C, strain iki3, stronger effect = lower value 1.03 | S. cerevisiae deletion strains, locus YLR418C, strain cdc73, stronger effect = lower value 0.906 | S. cerevisiae deletion strains, locus YML016C, strain PPZ1, stronger effect = lower value 1 | S. cerevisiae deletion strains, locus YML032C, strain rad52, stronger effect = lower value 0.99 | S. cerevisiae deletion strains, locus YML120C, strain ndi1, stronger effect = lower value 0.986 | S. cerevisiae deletion strains, locus YML124C, strain tub3, stronger effect = lower value 0.979 | S. cerevisiae deletion strains, locus YMR058W, strain fet3, stronger effect = lower value 1.01 | S. cerevisiae deletion strains, locus YMR078C, strain ctf18, stronger effect = lower value 0.973 | S. cerevisiae deletion strains, locus YMR125W, strain sto1, stronger effect = lower value 0.994 | S. cerevisiae deletion strains, locus YMR129W, stronger effect = lower value 1 | S. cerevisiae deletion strains, locus YMR205C, strain PFK2, stronger effect = lower value 0.991 | S. cerevisiae deletion strains, locus YMR223W, strain ubp8, stronger effect = lower value 0.968 | S. cerevisiae deletion strains, locus YMR231W, strain pep5, stronger effect = lower value 0.997 | S. cerevisiae deletion strains, locus YMR307W, strain GAS1, stronger effect = lower value 0.685 | S. cerevisiae deletion strains, locus YNL067W, strain RPL9B, stronger effect = lower value 0.906 | S. cerevisiae deletion strains, locus YNL071W, strain lat1, stronger effect = lower value 0.996 | S. cerevisiae deletion strains, locus YNL209W, strain ssb2, stronger effect = lower value 0.983 | S. cerevisiae deletion strains, locus YNL233W, strain BNI4, stronger effect = lower value 0.943 | S. cerevisiae deletion strains, locus YNL248C, strain rpa49, stronger effect = lower value 1.02 | S. cerevisiae deletion strains, locus YNL250W, strain rad50, stronger effect = lower value 0.988 | S. cerevisiae deletion strains, locus YNL271C, strain bni1, stronger effect = lower value 0.978 | S. cerevisiae deletion strains, locus YNL298W, strain CLA4, stronger effect = lower value 0.998 | S. cerevisiae deletion strains, locus YNL307C, strain MCK1, stronger effect = lower value 0.984 | S. cerevisiae deletion strains, locus YNL322C, strain KRE1 (second series), stronger effect = lower value 0.979 | S. cerevisiae deletion strains, locus YNL322C, strain KRE1, stronger effect = lower value 0.983 | S. cerevisiae deletion strains, locus YNR049C, strain mso1, stronger effect = lower value 1.01 | S. cerevisiae deletion strains, locus YNR052C, strain pop2, stronger effect = lower value 0.986 | S. cerevisiae deletion strains, locus YOL012C, strain htz1 0.684 | S. cerevisiae deletion strains, locus YOL147C, strain pex11, stronger effect = lower value 0.989 | S. cerevisiae deletion strains, locus YOR001W, strain rrp6, stronger effect = lower value 1.02 | S. cerevisiae deletion strains, locus YOR061W, strain CKA2, stronger effect = lower value 0.966 | S. cerevisiae deletion strains, locus YOR069W, strain VPS5, stronger effect = lower value 0.987 | S. cerevisiae deletion strains, locus YOR070C, strain gyp1, stronger effect = lower value 1 | S. cerevisiae deletion strains, locus YOR080W, strain dia2, stronger effect = lower value 1 | S. cerevisiae deletion strains, locus YOR083W, strain WHI5, stronger effect = lower value 0.972 | S. cerevisiae deletion strains, locus YOR106W, strain vam3, stronger effect = lower value 0.981 | S. cerevisiae deletion strains, locus YOR136W, strain idh2, stronger effect = lower value 0.977 | S. cerevisiae deletion strains, locus YOR144C, strain elg1, stronger effect = lower value 0.99 | S. cerevisiae deletion strains, locus YOR184W, strain ser1, stronger effect = lower value 0.94 | S. cerevisiae deletion strains, locus YOR265W, strain rbl2, stronger effect = lower value 0.994 | S. cerevisiae deletion strains, locus YOR270C, strain vph1, stronger effect = lower value 1.06 | S. cerevisiae deletion strains, locus YOR290C, strain snf2, stronger effect = lower value 0.98 | S. cerevisiae deletion strains, locus YOR316C, strain cot1, stronger effect = lower value 0.987 | S. cerevisiae deletion strains, locus YPL051W, strain arl3, stronger effect = lower value 0.968 | S. cerevisiae deletion strains, locus YPL078C, strain atp4, stronger effect = lower value 0.969 | S. cerevisiae deletion strains, locus YPL106C, strain sse1, stronger effect = lower value 0.973 | S. cerevisiae deletion strains, locus YPL240C, strain hsp82, stronger effect = lower value 1 | S. cerevisiae deletion strains, locus YPL241C, strain CIN2, stronger effect = lower value 0.991 | S. cerevisiae deletion strains, locus YPR119W, strain clb2, stronger effect = lower value 0.976 | S. cerevisiae deletion strains, locus YPR141C, strain kar3, stronger effect = lower value 0.977 | S. cerevisiae deletion strains, locus YPR163C, strain tif3, stronger effect = lower value 0.988 | S. cerevisiae deletion strains, locus YPR167C, strain met16, stronger effect = lower value 0.974 | S. cerevisiae deletion strains, strain wtn01, stronger effect = lower value 0.973 | S. cerevisiae strains, strain wild type, stronger effect = lower value 0.967
active: S. cerevisiae deletion strains, locus YDR162C, strain NBP2, stronger effect = lower value 0.552 | S. cerevisiae deletion strains, locus YGL248W, strain PDE1, stronger effect = lower value 0.857 | S. cerevisiae deletion strains, locus YHR030C, strain SLT2, stronger effect = lower value 0.885 | S. cerevisiae deletion strains, locus YLR342W, strain FKS1 (second series), stronger effect = lower value 1.21 [resistant]
